From PubChem BioAssay AID651650 (Sanford-Burnham Center for Chemical Genomics, 2012)

target: Neuropilin-1 (Homo sapiens) (UniProt O14786); experiment: blockers of CendR peptide binding to NRP-1 – biochemical, FP and AlphaScreen panel, dose response (AID 651650); settings: NRP-1 b1b2 / RPARPAR peptide binding, FP or AlphaScreen; run 1, at 100 µM (top of the series)
Sequence (O14786 whole entry, looked up): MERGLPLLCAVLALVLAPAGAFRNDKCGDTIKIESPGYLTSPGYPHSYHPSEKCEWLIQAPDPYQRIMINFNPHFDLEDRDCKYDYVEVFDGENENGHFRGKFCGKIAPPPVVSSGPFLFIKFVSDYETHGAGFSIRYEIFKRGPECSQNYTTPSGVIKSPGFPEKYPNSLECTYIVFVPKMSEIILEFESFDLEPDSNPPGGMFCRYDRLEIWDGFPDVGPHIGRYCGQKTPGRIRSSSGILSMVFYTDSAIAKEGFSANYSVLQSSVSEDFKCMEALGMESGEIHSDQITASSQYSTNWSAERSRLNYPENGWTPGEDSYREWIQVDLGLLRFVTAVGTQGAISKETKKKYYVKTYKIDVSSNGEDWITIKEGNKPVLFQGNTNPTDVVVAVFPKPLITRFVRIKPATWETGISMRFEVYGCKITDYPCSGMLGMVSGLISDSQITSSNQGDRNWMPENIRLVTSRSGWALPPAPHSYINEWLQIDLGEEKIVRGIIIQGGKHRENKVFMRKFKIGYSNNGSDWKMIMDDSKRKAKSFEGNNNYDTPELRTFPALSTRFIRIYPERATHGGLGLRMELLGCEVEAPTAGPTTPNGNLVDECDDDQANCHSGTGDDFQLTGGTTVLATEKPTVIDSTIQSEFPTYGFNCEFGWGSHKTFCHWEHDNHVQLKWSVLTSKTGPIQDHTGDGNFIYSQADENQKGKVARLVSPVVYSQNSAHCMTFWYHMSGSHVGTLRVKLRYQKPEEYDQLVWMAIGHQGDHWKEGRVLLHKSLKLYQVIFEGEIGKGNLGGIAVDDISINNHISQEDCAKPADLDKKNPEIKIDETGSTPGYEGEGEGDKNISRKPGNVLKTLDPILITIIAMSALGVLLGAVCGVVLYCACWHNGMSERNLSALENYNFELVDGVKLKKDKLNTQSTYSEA

| Structure (SMILES) | inhibition |
| --- | --- |
| O=C(OCn1nnc2ccccc2c1=O)c1ccc(Br)o1 | 25.4% |
| COc1ccc(Cn2c(C3CC3)nc3ccc(NC(=O)c4cccnc4)cc3c2=O)cc1 | 88.1% |
| O=C(Cn1cccc1C(=O)c1ccccc1)NCCC1=CCCCC1 | 94.3% |
| CCOc1ccc(S(=O)(=O)NNC(=O)c2cc3ccccc3o2)cc1 | 1.91% |
| COc1cccc(OCCNC(=O)Nc2cc(F)c(F)cc2Cl)c1 | 54.1% |
| Cc1ccc(NC(=O)c2ccc3c(c2)S(=O)(=O)c2ccccc2C3=O)cc1S(=O)(=O)N1CCOCC1 | 26.3% |
| O=C(O)c1cc(NCc2ccc(F)cc2)ccc1N1CCOCC1 | 46.8% |
| COCc1cccc(-c2csc(C(C)(O)c3ccccc3)n2)c1 (stereo not drawn) | 25.6% |
| COc1ccc(-c2csc(NC(CO)c3nc4ccccc4n3CCCO)n2)cc1 (stereo not drawn) | 41.5% |
| O=C(COc1ccc(Br)cc1CO)Nc1ccc(F)cc1 | -9.04% |
| CCCn1c(C)cc(C(=O)CSc2nc3nc(C)cc(C)n3n2)c1C | 5.46% |
| CC(C)Cc1ccc(C(C)C(=O)Nc2ccc(O)cc2)cc1 (stereo not drawn) | 34.6% |
| CC#CCN(Cc1ccco1)C(=O)C1CCC(=O)N(Cc2ccccc2F)C1 (stereo not drawn) | 24.4% |
| NC(=O)C1CCN(c2nc(-c3ccc4occc(=O)c4c3)cs2)CC1 | 53.3% |
| COc1ccccc1C(=O)NC(=O)CSc1nncn1C | 30.4% |
| CC(C)c1ccc(S(=O)(=O)N2CCN(C(=O)CN3C(=O)c4ccccc4C3=O)CC2)cc1 | 64.7% |
| CC(OC(=O)c1ccco1)C(=O)Nc1nc(-c2ccccc2)cs1 (stereo not drawn) | -9.71% |
| Cc1ccc(NC(=O)COc2ncnc3c(Cl)cc(Cl)cc23)cc1[N+](=O)[O-] | -2.85% |
| CC(=O)Nc1ccccc1OCC(=O)N(Cc1ccccc1)C(C)C | 18.2% |

| Structure (SMILES) | inhibition |
| --- | --- |
| C[C@@H](NC(=O)c1[nH]cnc1C(=O)Nc1cccc(Cl)c1)c1ccccc1 | 54.3% |
| O=C(Nc1cc(C(F)(F)F)ccc1N1CCCC1)C1CC(=O)N(Cc2ccccc2)C1 (stereo not drawn) | 2.78% |
| CCN(c1ccccc1)S(=O)(=O)c1ccc(C(=O)N(CCCN(C)C)c2nc3cc4c(cc3s2)OCO4)cc1 | 72.6% |
| COc1ccc([C@H]2/C=C\CN(C(=O)C3CC3)[C@@H](C)C(=O)N2Cc2ccc(F)cc2)cc1 | 30.1% |
| OCC1OC(n2cnc3c(/C=C(\O)c4ccccc4)ncnc32)C(O)C1O (stereo not drawn) | 3.57% |
| CCCNC(=S)Nc1cccc(C(F)(F)F)c1 | -8.06% |
| CN(C)/N=C/c1ccc(Sc2ccc([N+](=O)[O-])cc2[N+](=O)[O-])o1 | 55.1% |
| CCc1ccccc1NC(=O)c1ccccc1N1C(=O)C2C3C=CC(C3)C2C1=O (stereo not drawn) | 21.3% |
| CCOC(=O)C(NC(=O)CC(C)C)(Nc1sc(C)c(CC)c1C#N)C(F)(F)F (stereo not drawn) | -7.38% |
| CC(=O)c1cccc(S(=O)(=O)N2CCC(C(=O)O)(c3ccccc3)CC2)c1 | 49.1% |
| CN(Cc1cnn(C)c1)C(=O)c1cc2ccccc2oc1=O | 29.1% |
| NCCCC[C@H]1CN=C(N)N1CCC12CC3CC(CC(C3)C1)C2 | 70.7% |
| Cn1c(SCc2nc3ccccc3s2)nnc1-c1cccs1 | 65.1% |
| Cc1nnc(NC(=O)c2ccccc2C(=O)O)s1 | 99.7% |
| Cc1ccc(C(=O)N2CCN(C34CC5CC(CC(C5)C3)C4)CC2)o1 | 57.6% |
| Cc1cc2cc(CNC(=O)c3ccc(S(=O)(=O)N4CCOCC4)cc3)ccc2n1C | 18.3% |
| C=C1C[C@@]23CCC4[C@@](C)(CCC[C@@]4(C)C(=O)O)C2CC[C@]1(O)C3 (stereo partly drawn) | 63.6% |
| O=C(c1ccc(-c2cccc(Cl)c2)o1)N1CCN(c2ccc([N+](=O)[O-])cc2)CC1 | 21.7% |
| Cc1ccccc1Nc1nc(N)nc(COC(=O)CC2CC3CCC2C3)n1 (stereo not drawn) | 3.37% |
